# Bioassay records deposited in PubChem BioAssay by National Center for Advancing Translational Sciences (NCATS).
# NS1 function inh – blocks influenza NS1 protein function; Potency, µM (series often up to 46.1 µM), for inactives: at the top dose activity, positive = more growth; 270,000 tested, 0.4% active; calls by dose curve; further: potency means the concentration at half of the fitted maximal effect; actives are rising curves; nearly all actives have a fitted effect of over 50% in size
#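 Growth recovery, yeast-based: influenza A NS1 expressed in S. cerevisiae causes slow growth, and suppressors are detected by OD600. The parent strain without NS1 is used as positive control.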
# Cycloheximide cs – counter-screen for Shiga toxin inhibitors: cycloheximide protein synthesis inhibition; cell reporter, cycloheximide protein synthesis inhibition counterscreen; max response, %; 300,000 tested, 12% active; AID 2314; in the data active means max response mostly above about 13%, no sharp cut-off; inactive means mostly below about 14%; further: read at 38.3 µM for the half of the compounds with a filed dose; 0% is about no effect
# Giardia FBPA inh – blocks Giardia fructose-bisphosphate aldolase activity; 290,000 tested, 0.71% active; purified Giardia FBPA; AID 2451; A8B2U2; Potency, µM (doses to about 59.6 µM), without a hit: top-dose activity, negative = inhibition, most hits filed as inhibitors; further: potency means the concentration at half of the fitted maximal effect; on the % scale 0 is the no-effect control and ±100 the full control effect; nearly all actives have a fitted effect of over 55% in size
# Target sequence (A8B2U2 whole entry, looked up): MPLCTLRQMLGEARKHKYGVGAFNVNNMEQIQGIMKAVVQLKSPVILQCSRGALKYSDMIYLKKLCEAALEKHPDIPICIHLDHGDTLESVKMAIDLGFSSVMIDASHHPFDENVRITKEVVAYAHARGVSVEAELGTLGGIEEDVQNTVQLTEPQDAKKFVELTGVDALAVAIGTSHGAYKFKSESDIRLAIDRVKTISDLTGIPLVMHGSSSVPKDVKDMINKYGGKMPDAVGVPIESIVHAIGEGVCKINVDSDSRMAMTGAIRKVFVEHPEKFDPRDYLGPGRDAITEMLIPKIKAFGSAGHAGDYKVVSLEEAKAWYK
#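 Giardia FBPA (40 nM reagent) was preincubated 10 min at RT with compound (up to 57.5 uM final), then substrate plus GAPDH/TPI/NAD/arsenate coupling system with diaphorase/resazurin was added; resorufin fluorescence (525/598 nm) was read after 20 min.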
# Shiga toxin inh – Shiga toxin inhibition | inhibition, % at 38.7 µM | Vero cells, Shiga toxin protein synthesis inhibition reporter | 290,000 tested, 9.2% active; in the data active means inhibition mostly above about 28%, no sharp cut-off; inactive means mostly below about 43%; further: 0% is about no effect
# LmPK inhibitor – LmPK (Leishmania mexicana) enzyme inhibition; purified LmPK, Kinase-Glo ATP luminescence, 1 h; Potency, µM (titrated, usually from 57.5 µM), for the others: top-dose activity change, negative = inhibition, usual class: inhibitors; 290,000 tested, 0.37% active; AID 1721; further: potency means the concentration at half of the fitted maximal effect; on the % scale 0 is the no-effect control and ±100 the full control effect
#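 Purified LmPK (0.1 nM) with 0.5 mM PEP and 0.1 mM ADP in imidazole buffer pH 7.2 with MgCl2/KCl, 1 h at room temperature. ATP formed was read by luciferase luminescence and normalized to no-enzyme and uninhibited controls.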
# * marks the source's active call; other numbers are inactive results; ? = inconclusive; nt = no result shown; [ ] = dose if it differs, or a comment. The list is not random: actives were taken first. Their share in the collection is about 14%. Unless noted, the call rests on the fitted dose curve; in most records, active means well fitted curve in the direction sought with a large enough effect; inconclusive means small, poorly fitted or top-dose-only effect, or another doubt; inactive means no such curve, though single readings can be large; an effect the other way counts as inactive or inconclusive.
SMILES,NS1 function inh,Cycloheximide cs,Giardia FBPA inh,Shiga toxin inh,LmPK inhibitor
O=C(NCCN1Cc2ccccc2C1=O)c1cccs1,2.5%,20.7*,5.5%,46.7*,7.3%
O=C(COC(=O)c1ccccc1NC(=O)C1CC1)c1ccc2c(c1)OCCO2,3.2%,53.7*,-0.9%,75.3*,0.3%
O=C(COc1ccccc1)Nc1nc(-c2ccncc2)cs1,11.1%,-0.4,nt,-7.3,-0.7%
COc1cc(/C=N/NC(=O)c2ccc(O)cc2)ccc1OCC(=O)N1CC(C)OC(C)C1 (stereo not given),6.9%,14.1*,1.6%,36.9*,-0.7%
Cc1ccc(NC(=O)Cn2nc(C)c(S(=O)(=O)N(C)C)c2C)cc1,nt,1.3,-5.6%,17.5,6.4%
COc1ccc2c(c1)O[C@@H](c1ccc3c(c1)OCO3)[C@H](OC(=O)NS(=O)(=O)c1ccc(F)cc1)C2=O,nt,nt,-0.8%,nt,nt
CC1CCCN(C(=O)Cc2cccc3ccccc23)C1 (stereo not given),-17.2%,20.4,6.6%,3.6,-3.9%
CC(=O)c1c(C)[nH]c(C(=O)NCCc2ccc(Cl)cc2)c1C,-5.3%,15.6*,8.6%,36.1,-0.7%
CCCCC/C(=N\NC(=O)Nc1ccccc1)c1ccccc1,nt,-5.7,-1.3%,23.0,2.6%
Cc1ccc2[nH]c(=O)c(CN(Cc3nnnn3C3CCCC3)C3CCCCC3)cc2c1,-51.2%,-1.4,0.4%,0.6,-0.4%
Cc1cccc(NC(=O)CCc2c(C)nn(-c3ccc(N4CCCCC4)nn3)c2C)c1,-19.3%,40.6*,7.8%,72.5*,-0.9%
NC(N)=N[C@H](CC(=O)O)c1ccccc1,-2.8%,nt,nt,nt,nt
CCCOc1ccc(CNC(=O)c2ccc3nc(N4CCOCC4)sc3c2)cc1,-17.3%,1.9,21.3%,-1.7,2.5%
Cc1ccc(Nc2ccccc2)cc1,-3.7%,19.0*,6.3%,12.9,-1.8%
CC(C)c1ccccc1NC(=O)c1ccc2ncsc2c1,-0.4%,30.4*,-1.3%,39.1*,4.8%
CCOC(=O)c1c(NC(=O)c2ccco2)sc2c1CCCCC2,-5.7%,-1.5,1.9%,-9.2,10.7%
Cc1ccc2cc(/C=C/C(=O)c3ccco3)c(Cl)nc2c1,-41.1%,83.3*,0.5%,116.7*,-6.4%
NC(=O)c1nsc(C(=O)N(c2cccc(F)c2)C(C(=O)NCC2CCCO2)c2c[nH]c3ccccc23)c1N (stereo not given),-6.6%,0.6,3.0%,35.9,2.1%
COc1ccc(NC(=O)c2cc(-c3cc(C)cc(C)c3O)n[nH]2)cc1Cl,-40.4%,-3.1,-1.0%,6.2,-11.9%
O=C(OCC(=O)N1CCCCCC1)c1n[nH]c(=O)c2ccccc12,-0.4%,-1.0,10.4%,-13.9,-1.1%
COC(=O)C1CCN(C(=O)/C(C)=C\c2ccccc2)CC1,15.6%,0.9,-4.5%,-5.0,-11.8%
Cc1sc2ncnc(NCCCO)c2c1C,-6.5%,-0.7,-2.9%,-10.7,-0.3%
CC(=O)C1=C(C)N(Cc2ccco2)C(=O)N[C@@H]1c1ccccc1,nt,nt,0.2%,nt,nt
CNC(=S)N/N=C/c1c(C)nn(-c2ccccc2)c1Cl,7.8%,34.8*,-1.0%,61.2*,-0.1%
Cc1ccc(C(=O)N[C@H](C(=O)Nc2sccc2C(N)=O)C(C)C)cc1,14.7%,17.9*,-0.6%,18.4,-3.4%
SMILES,NS1 function inh,Cycloheximide cs,Giardia FBPA inh,Shiga toxin inh,LmPK inhibitor
COc1ccc(C(c2nnnn2CCc2ccccc2)N2CCN(C3CCCC3)CC2)cc1 (stereo not given),-4.7%,42.0*,2.1%,60.2*,-0.7%
Cc1ccc(NC(=O)C2CCCCC2)c(O)c1,4.4%,20.9*,-12.2%,40.5,0.2%
COc1ccc(OC)c(NC(=O)c2cc(S(=O)(=O)NCc3ccco3)ccc2F)c1,-31.9%,46.5*,1.0%,58.2*,0.4%
Cc1ccc(C(C(=O)NCc2ccco2)N(C(=O)CNC(=O)c2cccs2)c2ccc(C)cc2C)cc1 (stereo not given),28.2%,15.8*,2.9%,67.7*,5.1%
COc1ccc(/C=N/NC(=O)c2ccoc2C)cc1COc1c(C)cccc1C,-115.4%,32.8*,-4.8%,117.4*,-9.4%
N/C(=N\OC(=O)c1ccccc1Br)c1ccc([N+](=O)[O-])cc1,-8.0%,10.1*,3.0%,18.6*,-2.9%
CCCCc1ccc(NC(=O)CSc2nc3ncccc3[nH]2)cc1,5.6%,2.8,4.4%,3.0,-5.2%
COc1ccc(OC)c(/C=N/N2CCN(c3ccc(Cl)cc3)CC2)c1,1.0%,-1.3,4.5%,13.5,-5.2%
COc1ccc(S(=O)(=O)N2CCC(C(=O)NCC3CCCCC3)CC2)cc1,-25.2%,-1.6,-2.2%,1.1,9.5%
CCc1ccc(S(=O)(=O)Nc2ccc(-c3nc4cccnc4s3)cc2)s1,1.1%,35.7*,0.0%,59.9*,-4.2%
CCOC(=O)CCCNC(=O)CN1CCC(c2nc3ccccc3s2)CC1,-1.0%,1.6,7.5%,-3.8,-0.9%
Cc1nn(-c2ccccc2)c(Cl)c1/C=N/Nc1ccc(S(=O)(=O)Nc2ccccc2C(=O)O)cc1[N+](=O)[O-],?,7.4,16.4%,-9.2,-0.6%
CCOc1cccc(/C=C2\NC(=S)N(c3ccccc3)C2=O)c1O,-14.4%,42.0*,?,55.3*,-2.9%
CCOc1cc(C2Nc3ccccc3C(=O)N2c2ccccc2)ccc1O (stereo not given),-6.6%,19.2*,3.0%,43.2,11.8%
Fc1ccc(Cn2cccc2C2=NC(c3ccccc3)CO2)cc1 (stereo not given),nt,68.7*,0.3%,74.9*,-1.5%[11.5 µM]
COc1ccc(N(CC(=O)Nc2ccc(C(N)=O)cc2)S(=O)(=O)c2ccc(C)c([N+](=O)[O-])c2)cc1,2.7%,1.0,-0.9%,12.0,9.2%
Cc1ccc(CNC(=O)CCC(=O)Nc2nnc(C)s2)cc1,3.4%,-3.3,nt,2.4,-0.7%
Cc1nnc(SCC(=O)Nc2ccccc2)c2ccccc12,?,47.9*,-6.1%,45.7*,3.4%
CN1CCN(c2ncnc3ccc(-c4cccnc4)cc23)CC1,nt,nt,1.0%,nt,nt
Oc1[nH]c2ccccc2c1/C=N/c1nccs1,-16.6%,28.3*,0.4%,50.7,-17.9%
Cn1c(=O)c2[nH]c(CCCCC(=O)O)nc2n(C)c1=O,-1.0%,nt,nt,nt,nt
CC1(C(=O)OCc2cc(=O)n3cc(Br)ccc3n2)CC1(Cl)Cl (stereo not given),-4.3%,36.4*,-2.1%,77.8*,-5.0%
O/C(=C\c1ccc2ccccc2n1)c1ccc(O)cc1O,nt,32.7*,-1.4%,38.9*,-21.5%
CCN(CC)CCNc1cc(C)nc2c1C(=O)C(=O)C=C2N1CCCCC1,0.3%,-2.1,1.99µM*,-16.3,?
O=C(Nc1cccnc1)c1cc(S(=O)(=O)N2CCCCC2)c(Cl)cc1Cl,6.8%,-2.6,-5.0%,-13.7,9.4%
CCCn1cccc(C(=O)Nc2ccc(OC)cc2)c1=O,-8.4%,22.2*,-7.6%,53.4,-7.6%
CC(=O)c1ccc(N2CCN(C(=O)CN(C)S(=O)(=O)c3cnc[nH]3)CC2)cc1,nt,39.2*,4.6%,42.4,8.0%
Cc1cc(C(=O)N/N=C/c2ccc[nH]2)no1,13.8%,19.9,-11.8%,44.7,1.8%
COC(=O)/C(=N/Nc1cccc(C)c1)N1CCCc2ccccc21,-23.5%,18.9*,-27.4%,42.9,3.8%
